Data on 40 compounds can be found in PubChem BioAssay (NCI).

This is part of a sample that, as a whole, favours compounds with a hit. Of some 83,000 tested, about 20% had one in any assay.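 The test compound was applied at a single concentration to cells in 96-well plates for 48 hours, and percent growth was recorded.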 Values without a mark were called inactive. Active and inactive are the calls of the source.

For this assay, the system named is CCRF-CEM leukemia. The assay is described as follows: NCI-60 one-dose screen, 48 h (100 = growth as untreated, 0 = no growth, -100 = all killed). As to conditions: 10 µM unless noted. As to the method: Growth inhibition of the CCRF-CEM human tumor cell line is measured as a screen for anti-cancer activity. Cells are grown in 96 well plates and exposed to the test compound for 48 hours. Compounds are tested at a single concentration, which is 10^-5 M for most compounds. The reported endpoint is percent growth (GI% or GIPRCNT), where numbers from 0 - 100% represent growth inhibition, and numbers from -100% - 0 represent cell death. For example, a value of 40 represents 60% growth inhibition. A value of 0 means no net growth occurred over the course of the experiment. A value of -40 indicates 40% of cells at the beginning of the experiment died by the end of the experiment. A value of -100 means all cells are dead at the end of the experiment.
NCI-60 Human Tumor Cell Lines Screen was performed using the standard one-dose NCI protocol, which is described in more detail at https://dtp.cancer.gov/discovery_development/nci-60/default.htm.
Compounds with GIPRCNT values below 10 were considered active. Activity score was based on GIPRCNT using the following formula: […]
Score is 0 for GIPRCNT values of 100 or above, 50 for GIPRCNT values of 0, and 100 for GIPRCNT values of -100.
On to `COc1cc(C2CC(=O)Nc3nc(N)[se]c32)cc(OC)c1OC` (stereo not given), for which the growth is 96%.
The figure for `CC(C)(C)NCC(O)c1ccccc1Cl` (stereo not given) is 10.5%; for `N#[N+]c1nc2nc(N)[nH]c(=O)c2[nH]1` it is 95.1%; for `O=C(CCc1ccco1)NC1CCN(CC2(c3ccc(Cl)cc3)CCC2)CC1` it is 6.1% (active).
The value for `C1CN1c1nc(N2CC2)nc(N2CC2)n1` was 15.6%; that for `Oc1ccc(Br)cc1CN1CCN(Cc2ccc(Cl)cc2)CC1` was 26.7%; that for `CCC(C)(C)O` was 6.63% (active).
The value for `O=C(O)C1(Br)CC12c1ccccc1-c1ccccc12` (stereo not given) was 97.4%.
With `N#[N+]c1cnc([O-])[nH]c1=O`, the growth was 69.9%.
The value for `CC(CC(C#N)(c1ccccc1)c1ccccc1)N1CCOCC1` (stereo not given) was 99.5%.
The figure for `O=S(=O)(O)c1ccc(-c2ccc([As](=O)(O)O)cc2)cc1` is 99.7%; for `CC(=O)[O][Hg][CH2]C1(C)COC(C)([CH2][Hg][O]C(C)=O)CO1` (stereo not given) it is -65.3% (active); for `S=P(NC1CCCCC1)(N1CC1)N1CC1` it is 102%.
The figure for `S=P(Nc1ccccc1)(Nc1ccccc1)c1ccccc1` is 95.3%.
With `CC(/C=N/N=C(N)N)=N\N=C(N)N`, the growth is 53%.
`c1ccc(CCN2CCCCC2Cc2ccccc2)cc1` (stereo not given): the growth was 105%.
The value for `CSc1ccccc1NP1(=O)OCC(C)([N+](=O)[O-])CO1` (stereo not given) was 80.8%; that for `CNC(=O)O/N=C(/C)c1ccc(Cl)cc1` was 96.3%; that for `COc1ccccc1N1CCN(CCc2c[nH]c3cc4c(cc23)OCO4)CC1` was 75.4%.
As for `Nc1cccc2c1Oc1ccccc1O2`, the growth was 87.7%.
Consider `COc1ccc(OC)c(/C=C(/C)[N+](=O)[O-])c1`, for which the growth was -2.22% (active).
The figure for `CC(C)(NC(=O)c1nn(CCCCCF)c2ccccc12)c1ccccc1` is 82.5%; for `O=C1NC(=O)C(O)(C2(O)C(=O)NC(=O)NC2=O)C(=O)N1` it is 70.1%.
For `N#CC1c2ccccc2C=CN1C(=O)c1ccc(N(CCCl)CCCl)cc1` (stereo not given), the growth was 87%.
The value for `CC(=O)N1N=C(c2ccccc2)CC1c1sc(N(CCCl)CCCl)nc1Cl` (stereo not given) was 93.5%; that for `C1CNC2CCCC2C1` (stereo not given) was 106%.
On to `CNC(=O)Oc1ccccc1-c1ccccc1`, for which the growth is 94.1%.
The figure for `C[C@]12C[C@H](O)[C@H]3[C@@H](CCC4=CC(=O)CC[C@@]43C)[C@@H]1CC[C@@H]2O` is 97.3%; for `Cc1cc(NC(=O)NCCOc2ccc(N3C(N)=NC(N)=NC3(C)C)cc2Cl)ccc1S(=O)(=O)F` it is 18.6%.
The figure for `C=CCC1(CC)C(=O)NC(=S)NC1=O` is 100%; for `N#C[Se]CCN1C(=O)C2C(C1=O)[C@H]1C=C[C@@H]2S1` (stereo not given in full) it is 8.31% (active).
The value for `C[C@]12CCC(=O)CC1CC[C@@H]1C2CC[C@@]2(C)C1CC[C@@H]2OC(=O)CC[Se][Se]CCC(=O)O[C@H]1CCC2[C@@H]3CCC4CC(=O)CC[C@]4(C)C3CC[C@@]21C` (stereo not given in full) was 100%; that for `COC(=O)C1CC2c3ccccc3C1c1ccccc12` (stereo not given) was 83.4%.
As to `CN1CCN(C(=O)COc2ccc(/C=C3\CC4C5CC=C6CC(Cl)CCC6(C)C5CCC4(C)C3=O)cc2)CC1` (stereo not given), the growth was 49.3%.
The value for `CC(=O)O[C@@H]1C2=C(C)C3(CC3)[C@@](C)(O)C(=O)C2=C[C@@]1(C)CO` was 10.9%.
The value for `C[C@]12CC[C@H]3[C@@H](C[C@@H]4N=C(c5ccc(O)cc5)S[C@@]45C[C@H](O)CC[C@]35C)[C@@H]1CC[C@@H]2O` was 13.1%; that for `Nc1ccc(N)c2c1Oc1ccccc1O2` was 30.3%; that for `CN(Cc1cccnc1)N=O` was 100%.
The value for `CC1([N+](=O)[O-])COP(=O)(Nc2ccc(F)cc2)OC1` (stereo not given) was 96.3%; that for `CC(=O)Nc1ccc(C=C2C(=O)NC(=O)NC2=O)cc1` was 86.1%.
